# Laboratory results published in PubChem BioAssay (Tox21).
# Where “and” joins values, the source holds several entries; their conditions need not be identical. Identical values can stand only once. Values without a mark were called inactive. Records with an inconclusive call do not appear. Where a call stands in place of a potency, no number is given. Calls of active or inactive are those of the source. Unless noted, calls follow the shape of the dose curve; as a rule, active = well fitted curve in the direction sought with a large enough effect in the repeat runs; inconclusive = weak or mixed curves; inactive = no such curve, though single readings can be large; an effect the other way counts as inactive or inconclusive.
# Tests used:
# [1] = qHTS assay to identify small molecule antagonists of the glucocorticoid receptor (GR) signaling pathway - cell viability counter screen (AID 720693); also: nearly all actives have a fitted effect of over 55% in size; also: potency is read from the fitted curve at half-maximal effect
# [2] = biological target: Bile acid receptor (Homo sapiens) (UniProt Q96RI1); assay: qHTS assay to identify small molecule agonists of the farnesoid-X-receptor (FXR) signaling pathway (AID 743220; active = well fitted activation curve with a large enough effect in the signal ratio in the repeat runs, not every such curve was filed as active; the % refers to the signal ratio)
# Sequence of Bile acid receptor (Homo sapiens) (Q96RI1 whole entry, looked up): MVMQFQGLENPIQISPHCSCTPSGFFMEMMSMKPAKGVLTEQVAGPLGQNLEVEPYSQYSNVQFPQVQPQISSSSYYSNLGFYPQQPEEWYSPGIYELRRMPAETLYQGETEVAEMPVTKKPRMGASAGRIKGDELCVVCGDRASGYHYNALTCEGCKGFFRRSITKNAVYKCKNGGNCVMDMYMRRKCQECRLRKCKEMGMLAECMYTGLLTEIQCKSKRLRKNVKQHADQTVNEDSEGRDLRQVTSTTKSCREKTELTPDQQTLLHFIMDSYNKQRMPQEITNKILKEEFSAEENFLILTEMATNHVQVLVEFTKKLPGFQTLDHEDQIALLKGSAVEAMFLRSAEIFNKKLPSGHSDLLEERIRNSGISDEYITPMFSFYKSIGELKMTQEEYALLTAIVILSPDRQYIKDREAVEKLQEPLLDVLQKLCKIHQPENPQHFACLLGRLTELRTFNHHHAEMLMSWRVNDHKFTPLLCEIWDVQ
# Summary of the method: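 FXR-UAS-bla HEK 293T cells carrying a UAS-driven beta-lactamase reporter were plated for 5 h at 37C/5% CO2, then exposed to DMSO-dissolved Tox21 10K compounds for 16 h at 37C. A LiveBLAzer B/G FRET substrate was loaded for 2 h at room temperature before fluorescence reading.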
# [3] = qHTS assay for small molecule agonists of the antioxidant response element (ARE) signaling pathway (AID 743202; active = well fitted activation curve with a large enough effect in the signal ratio in the repeat runs, not every such curve was filed as active; the % refers to the signal ratio; also: potency is read from the fitted curve at half-maximal effect)
# Summary of the method: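 Steps: seed ARE-bla HepG2 cells (2,000/well); incubate 5 h at 37 C; add compounds by pin tool; incubate 16 h at 37 C; add FRET substrate; read fluorescence after 2 h at RT.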
# [4] = biological target: Peroxisome proliferator-activated receptor delta (Homo sapiens) (UniProt Q03181); assay: qHTS assay to identify small molecule agonists of the peroxisome proliferator-activated receptor delta (PPARd) signaling pathway (AID 743212; calls by dose curve)
# Sequence of Peroxisome proliferator-activated receptor delta (Homo sapiens) (Q03181 whole entry, looked up): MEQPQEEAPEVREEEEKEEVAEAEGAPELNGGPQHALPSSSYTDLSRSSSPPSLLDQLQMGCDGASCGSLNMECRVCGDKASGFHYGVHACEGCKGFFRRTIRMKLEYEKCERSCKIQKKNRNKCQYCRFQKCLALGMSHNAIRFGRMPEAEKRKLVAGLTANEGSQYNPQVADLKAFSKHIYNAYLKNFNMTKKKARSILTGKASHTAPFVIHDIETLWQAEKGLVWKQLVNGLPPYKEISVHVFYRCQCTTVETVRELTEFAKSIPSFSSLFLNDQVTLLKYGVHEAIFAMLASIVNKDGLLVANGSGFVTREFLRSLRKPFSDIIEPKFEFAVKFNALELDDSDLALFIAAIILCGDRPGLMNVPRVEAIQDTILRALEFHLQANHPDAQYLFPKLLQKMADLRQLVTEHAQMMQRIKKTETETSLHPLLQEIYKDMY
# Summary of the method: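 Cells expressing a UAS-driven beta-lactamase reporter (PPARd-bla HEK293H) were given test compounds after a 5 h settle and kept at 37 C. Reporter activity was then measured as FRET fluorescence using LiveBLAzer B/G substrate.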
# [5] = qHTS assay to identify small molecule agonists of the AP-1 signaling pathway (AID 1159526; calls by dose curve)
# [6] = biological target: Androgen receptor (Homo sapiens) (UniProt P10275); assay: qHTS assay to identify small molecule antagonists of the androgen receptor (AR) signaling pathway (AID 743035; active = well fitted inhibition curve with a large enough effect in the signal ratio in the repeat runs, not every such curve was filed as active; the % refers to the signal ratio; also: potency is read from the fitted curve at half-maximal effect)
# Sequence of Androgen receptor (Homo sapiens) (P10275 whole entry, looked up): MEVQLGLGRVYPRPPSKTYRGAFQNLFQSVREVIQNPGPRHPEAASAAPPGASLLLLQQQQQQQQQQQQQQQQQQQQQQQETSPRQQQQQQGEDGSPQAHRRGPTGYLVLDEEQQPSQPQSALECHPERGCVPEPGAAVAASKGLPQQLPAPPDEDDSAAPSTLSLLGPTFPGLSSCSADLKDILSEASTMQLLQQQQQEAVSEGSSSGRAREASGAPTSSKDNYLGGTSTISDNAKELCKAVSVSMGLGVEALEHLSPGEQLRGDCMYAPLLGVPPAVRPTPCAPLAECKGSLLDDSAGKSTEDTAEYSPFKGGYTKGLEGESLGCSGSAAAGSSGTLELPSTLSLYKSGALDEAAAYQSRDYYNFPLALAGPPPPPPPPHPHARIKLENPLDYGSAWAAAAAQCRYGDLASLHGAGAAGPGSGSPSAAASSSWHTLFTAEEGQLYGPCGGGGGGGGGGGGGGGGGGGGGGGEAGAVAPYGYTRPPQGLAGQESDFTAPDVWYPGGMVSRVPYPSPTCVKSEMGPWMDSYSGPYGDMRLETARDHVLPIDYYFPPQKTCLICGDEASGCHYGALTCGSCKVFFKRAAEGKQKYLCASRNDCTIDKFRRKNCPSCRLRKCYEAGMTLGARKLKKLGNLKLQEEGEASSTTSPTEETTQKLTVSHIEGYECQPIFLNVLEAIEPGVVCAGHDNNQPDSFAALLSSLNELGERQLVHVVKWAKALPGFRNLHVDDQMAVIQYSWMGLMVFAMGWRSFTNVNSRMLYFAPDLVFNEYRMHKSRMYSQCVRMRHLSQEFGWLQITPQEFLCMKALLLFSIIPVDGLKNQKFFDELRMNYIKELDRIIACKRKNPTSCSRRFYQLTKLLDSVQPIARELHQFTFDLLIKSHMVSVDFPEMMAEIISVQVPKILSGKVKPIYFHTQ
# Summary of the method: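 In this cell-based reporter screen, compounds were tested in concentration series against R1881-activated HEK293 cells expressing beta-lactamase under UAS control; after 16 h at 37C, FRET substrate was added and fluorescence read 2 h later.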
# [7] = biological target: Androgen receptor (Homo sapiens) (UniProt P10275); assay: qHTS assay to identify small molecule agonists of the androgen receptor (AR) signaling pathway (AID 743036; active = well fitted activation curve with a large enough effect in the signal ratio in the repeat runs, with a control signal flat, not every such curve was filed as active; the % refers to the signal ratio)
# Summary of the method: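 Screening used 2,000 AR-bla HEK293 cells per well, treated 16 h at 37C with test compounds in DMSO alongside positive and DMSO-only controls; beta-lactamase activity was then read by LiveBLAzer B/G FRET fluorescence after 2 h at room temperature.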
# [8] = qHTS assay to identify small molecule antagonists of the androgen receptor (AR) signaling pathway using the MDA cell line - cell viability counter screen (AID 743041; also: nearly all actives have a fitted effect of over 45% in size; also: potency is read from the fitted curve at half-maximal effect)
# Summary of the method: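 qHTS viability read-out; MDA-kb2 AR-luc; R1881-stimulated; 16 h exposure at 37C, 0% CO2; CellTiter-Fluor, 30 min; fluorescence intensity.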
# [9] = biological target: Androgen receptor (Homo sapiens) (UniProt P10275); assay: qHTS assay to identify small molecule antagonists of the androgen receptor (AR) signaling pathway using the MDA cell line (AID 743042; also: potency is read from the fitted curve at half-maximal effect; nearly all actives have a fitted effect of over 55% in size)
# Summary of the method: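 MDA-kb2 cells (human breast carcinoma, stably carrying an MMTV-luciferase reporter responsive to AR and GR) were plated at 3,000 cells/well and preincubated 5 hr at 37C, then given compound plus R1881 agonist for 16 h. ONE-Glo luminescence was read.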
# [10] = biological target: Estrogen receptor (Homo sapiens) (UniProt P03372); assay: qHTS assay to identify small molecule antagonists of the estrogen receptor alpha (ER-alpha) signaling pathway (AID 743069; active = well fitted curve in the direction sought with a large enough effect in the signal ratio in the repeat runs, not every such curve was filed as active; the % refers to the signal ratio; also: potency is read from the fitted curve at half-maximal effect)
# Sequence of Estrogen receptor (Homo sapiens) (P03372 whole entry, looked up): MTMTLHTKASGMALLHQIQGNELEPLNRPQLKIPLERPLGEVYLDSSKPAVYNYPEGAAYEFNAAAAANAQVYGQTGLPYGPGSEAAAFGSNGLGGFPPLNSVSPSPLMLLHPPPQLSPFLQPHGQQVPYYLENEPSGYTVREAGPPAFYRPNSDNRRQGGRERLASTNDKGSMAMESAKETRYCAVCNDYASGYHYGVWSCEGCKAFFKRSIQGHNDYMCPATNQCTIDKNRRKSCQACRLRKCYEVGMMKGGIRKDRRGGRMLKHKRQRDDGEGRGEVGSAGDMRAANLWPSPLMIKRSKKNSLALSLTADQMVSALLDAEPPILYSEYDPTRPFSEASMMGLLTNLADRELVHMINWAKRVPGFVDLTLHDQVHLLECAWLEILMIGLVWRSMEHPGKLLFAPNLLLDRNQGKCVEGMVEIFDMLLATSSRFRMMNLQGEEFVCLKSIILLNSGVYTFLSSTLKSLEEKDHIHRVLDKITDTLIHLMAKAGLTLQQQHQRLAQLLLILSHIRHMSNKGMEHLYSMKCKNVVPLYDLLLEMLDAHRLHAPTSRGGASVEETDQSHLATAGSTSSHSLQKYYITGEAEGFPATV
# Summary of the method: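 Screening used a UAS-driven beta-lactamase reporter integrated into HEK293 cells expressing ER-alpha, stimulated with 17beta-estradiol alongside test compounds over 18 hr at 37C; signal came from LiveBLAzer B/G FRET fluorescence.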
# [11] = biological target: Peroxisome proliferator-activated receptor gamma (Homo sapiens) (UniProt P37231); assay: qHTS assay to identify small molecule agonists of the peroxisome proliferator-activated receptor gamma (PPARg) signaling pathway (AID 743094; active = well fitted activation curve with a large enough effect in the signal ratio in the repeat runs, not every such curve was filed as active; the % refers to the signal ratio)
# Sequence of Peroxisome proliferator-activated receptor gamma (Homo sapiens) (P37231 whole entry, looked up): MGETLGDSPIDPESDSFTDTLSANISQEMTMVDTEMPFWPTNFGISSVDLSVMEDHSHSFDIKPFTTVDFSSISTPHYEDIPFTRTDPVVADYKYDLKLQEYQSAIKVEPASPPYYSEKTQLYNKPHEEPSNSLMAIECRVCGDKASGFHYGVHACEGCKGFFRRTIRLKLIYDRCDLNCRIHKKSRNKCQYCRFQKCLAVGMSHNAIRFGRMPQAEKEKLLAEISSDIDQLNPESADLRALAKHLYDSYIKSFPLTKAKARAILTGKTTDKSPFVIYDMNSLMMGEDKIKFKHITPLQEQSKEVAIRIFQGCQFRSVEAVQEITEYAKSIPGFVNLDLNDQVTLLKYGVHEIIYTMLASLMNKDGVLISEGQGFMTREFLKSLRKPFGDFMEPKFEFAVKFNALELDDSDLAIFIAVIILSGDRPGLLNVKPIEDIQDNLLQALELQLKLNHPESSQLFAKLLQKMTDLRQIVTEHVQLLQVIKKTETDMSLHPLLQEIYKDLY
# Summary of the method: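 Cell-based bla reporter, HEK293H background, PPARg-driven UAS. Pre-incubation 5 h, 37C, 5% CO2. Compound 17 h, 37C. Substrate 1 h RT; fluorescence.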
# [12] = biological target: Vitamin D3 receptor (Homo sapiens) (UniProt P11473); assay: qHTS assay to identify small molecule agonists of the vitamin D receptor (VDR) signaling pathway (AID 743222; calls by dose curve)
# Sequence of Vitamin D3 receptor (Homo sapiens) (P11473 whole entry, looked up): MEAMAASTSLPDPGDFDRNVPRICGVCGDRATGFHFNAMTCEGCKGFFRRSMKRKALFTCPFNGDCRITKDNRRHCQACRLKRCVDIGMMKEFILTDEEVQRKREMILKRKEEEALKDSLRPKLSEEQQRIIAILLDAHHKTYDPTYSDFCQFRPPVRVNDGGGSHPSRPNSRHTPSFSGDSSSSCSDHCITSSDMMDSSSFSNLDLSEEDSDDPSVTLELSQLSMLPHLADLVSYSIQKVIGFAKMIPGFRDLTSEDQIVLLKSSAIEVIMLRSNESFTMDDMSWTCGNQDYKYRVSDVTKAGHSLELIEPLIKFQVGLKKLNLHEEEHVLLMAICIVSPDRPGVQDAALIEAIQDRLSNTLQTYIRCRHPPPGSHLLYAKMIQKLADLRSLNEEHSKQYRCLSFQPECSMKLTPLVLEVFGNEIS
# Summary of the method: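 Following 4 h attachment at 37C, VDR-bla cells (2,000 per well) received DMSO-dissolved compounds or controls. After 16 h incubation, LiveBLAzer B/G FRET substrate was added and fluorescence read 2 h later at room temperature.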
# [13] = biological target: Estrogen receptor (Homo sapiens) (UniProt P03372); assay: qHTS assay to identify small molecule agonists of the estrogen receptor alpha (ER-alpha) signaling pathway using the BG1 cell line (AID 743079); also: nearly all actives have a fitted effect of over 20% in size
# [14] = biological target: Peroxisome proliferator-activated receptor gamma (Homo sapiens) (UniProt P37231); assay: qHTS assay to identify small molecule antagonists of the peroxisome proliferator-activated receptor gamma (PPARg) signaling pathway (AID 743191; calls by dose curve; also: potency is read from the fitted curve at half-maximal effect; nearly all actives have a fitted effect of over 30% in size)
# Summary of the method: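 GeneBLAzer PPARg UAS-bla HEK293H cells carrying a UAS-driven beta-lactamase reporter were plated at 3000 cells/well, preincubated 5 h at 37C, then given compound for 17 h at 37C; LiveBLAzer B/G FRET substrate was read after 1 h at room temperature.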
# [15] = biological target: Androgen receptor (Homo sapiens) (UniProt P10275); assay: qHTS assay to identify small molecule agonists of the androgen receptor (AR) signaling pathway using the MDA cell line (AID 743040; also: nearly all actives have a fitted effect of over 20% in size)
# Summary of the method: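 Agonist activity is measured as luciferase luminescence in human MDA-kb2 cells whose MMTV reporter responds to both AR and GR. Compounds in DMSO incubate 16 h at 37C, 0% CO2, and ONE-Glo is read after 30 min.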
compound,measurement,setting,value
c1ccc2c(c1)Sc1ccccc1N2CC1CN2CCC1CC2 (stereo unspecified),Potency,[1],inactive
CCC(C)=O,outcome,[2],inactive
CC1COC(Cn2cncn2)(c2ccc(Oc3ccc(Cl)cc3)cc2Cl)O1 (stereo unspecified),Potency,[3],1.93 µM (active)
same,outcome,[4],inactive
same,outcome,[2],inactive
same,outcome,[5],inactive
CCCCC(CC)COC(=O)c1ccc(C(=O)OCC(CC)CCCC)cc1 (stereo unspecified),outcome,[2],inactive
CCOC(=O)C(O)(c1ccc(Cl)cc1)c1ccc(Cl)cc1,Potency,[1],17.6 µM (active)
same,Potency,[6],19.5 µM (active)
same,Potency,[7],inactive
same,Potency,[8],61.8 µM (active)
same,Potency,[9],19.5 µM (active) and 68.6 µM (active)
same,Potency,[10],55.5 µM [cytotoxic] (active) and 54.9 µM [inhibitor] (active)
same,Potency,[11],inactive
same,outcome,[4],inactive
same,outcome,[12],inactive
O=C(Nc1ccccc1-c1ccc(Cl)cc1)c1cccnc1Cl,Potency,[10],inactive
same,Potency,[13],inactive
same,Potency,[11],inactive
same,Potency,[14],51.9 µM (active)
CNC(=O)Oc1cc(C)c(SC)c(C)c1,outcome,[5],inactive
COc1cc(OC)c(OC)cc1C=O,Potency,[15],inactive
same,Potency,[8],inactive
same,Potency,[13],inactive
Nc1ccc([N+](=O)[O-])cc1,Potency,[6],43.6 µM (active)
same,outcome,[12],inactive
O=[N+]([O-])c1c(Cl)c(Cl)cc(Cl)c1Cl,Potency,[10],inactive
same,Potency,[11],inactive
CCN(CC)C(=O)Cl,outcome,[5],inactive
Cc1ccc(N(SC(F)(Cl)Cl)S(=O)(=O)N(C)C)cc1,Potency,[1],inactive
same,Potency,[15],inactive
same,Potency,[8],54.5 µM (active)
same,Potency,[9],8.63 µM (active)
OCC(c1ccc(Cl)cc1)c1ccc(Cl)cc1,Potency,[11],inactive
same,outcome,[2],inactive
same,outcome,[12],inactive
